Tau fibril ThT: qHTS for Inhibitors of Tau Fibril Formation, Thioflavin T Binding. Microtubule-associated protein tau (Homo sapiens), P10636. recombinant tau K18 P301L, heparin-induced fibrillization, ThT fluorescence. Potency, µM (highest dose often 57.4 µM), inactives show at the top dose activity, negative = inhibition, actives largely listed as inhibitors. 270,000 tested, 2.1% active; further: nearly all actives have a fitted effect of over 55% in size
Target sequence (P10636 561-689 P618L limits assumed): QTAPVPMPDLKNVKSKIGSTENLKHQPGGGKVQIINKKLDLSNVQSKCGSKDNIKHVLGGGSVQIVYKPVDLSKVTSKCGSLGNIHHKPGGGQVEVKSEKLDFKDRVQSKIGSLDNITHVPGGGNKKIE
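Using a mix of unlabeled (15 uM) and Alexa 594-labeled (0.24 uM) tau K18 P301L, heparin-triggered fibrillization over 6 hr at 37 C was scored by ThT fluorescence.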
Tau fluor cs: Counterscreen qHTS for Inhibitors of Tau Fibril Formation, Fluorescence Polarization; tau K18 P301L (four-repeat tau fragment) Alexa594 fluorescence, heparin fibrillization; Potency, µM (series often up to 57.7 µM), for inactives: at the highest dose activity change, negative = decrease; 280,000 tested, 0.93% active; further: nearly all actives have a fitted effect of over 55% in size
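Human K18 P301L tau (15 uM unlabeled plus 0.24 uM Alexa 594-labeled, final) in 100 mM sodium acetate pH 7 was mixed with compound and 20 uM heparin and incubated 6 hr at 37 C.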
ALDH1A1 inh: qHTS Assay for Inhibitors of Aldehyde Dehydrogenase 1 (ALDH1A1); Purified ALDH1A1, NADH fluorescence, propionaldehyde substrate; Potency, µM (titrated, usually from 75.3 µM), for inactives: top-dose activity, negative = inhibition, most hits filed as inhibitors; 220,000 tested, 7.3% active; active means well fitted inhibition curve with a large enough effect, not every such curve was filed as active; inconclusive means small, poorly fitted or top-dose-only effect, or another doubt; inactive means no such curve, though single readings can be large or run the other way;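 further: plate controls were no enzyme wells and a reference inhibitor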
Tau FP inhib: qHTS for Inhibitors of Tau Fibril Formation, Fluorescence Polarization. Microtubule-associated protein tau (Homo sapiens), P10636. K18 P301L tau heparin fibrillization, Alexa594 FP, 6 h. Potency, µM (series often up to 57.7 µM), inactives show at the highest dose activity, negative = inhibition, hits mostly inhibitors. 280,000 tested, 0.39% active; further: nearly all actives have a fitted effect of over 55% in size
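Human K18 P301L fragment (15 uM unlabeled plus 0.24 uM Alexa 594-labeled) in 100 mM sodium acetate pH 7 with compound, aggregation induced by 20 uM heparin for 6 hr at 37 C. ThT (30 uM) added for 1 hr, then Alexa 594 FP read.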
HPGD inh: qHTS Assay for Inhibitors of HPGD (15-Hydroxyprostaglandin Dehydrogenase) | 15-hydroxyprostaglandin dehydrogenase [NAD(+)] (Homo sapiens), P15428 | purified HPGD, NADH fluorescence kinetic, PGE2 substrate | Potency, µM, without a hit: at the highest dose activity change, negative = inhibition, most hits filed as inhibitors | 150,000 tested, 4.3% active; active means well fitted inhibition curve with a large enough effect, not every such curve was filed as active; inconclusive means small, poorly fitted or top-dose-only effect, or another doubt; inactive means no such curve, though single readings can be large or run the other way
Target sequence (P15428 whole entry, looked up): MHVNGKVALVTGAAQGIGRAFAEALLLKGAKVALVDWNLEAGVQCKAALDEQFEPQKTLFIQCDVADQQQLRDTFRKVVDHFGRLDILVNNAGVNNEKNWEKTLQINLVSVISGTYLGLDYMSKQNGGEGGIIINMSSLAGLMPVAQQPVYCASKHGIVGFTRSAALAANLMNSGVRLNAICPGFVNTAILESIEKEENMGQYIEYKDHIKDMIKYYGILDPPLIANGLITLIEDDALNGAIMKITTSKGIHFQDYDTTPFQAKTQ
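20 nM HPGD preincubated 15 min at room temperature with compound in 50 mM Tris-HCl pH 8, 0.01% Tween 20. Started with 1 mM NAD+ and 30 uM prostaglandin E2; NADH fluorescence (360/450 nm) read 5 times over 30-s intervals, last minus first.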
KDM4E inh: qHTS Assay for Inhibitors of Human Jumonji Domain Containing 2E (JMJD2E); AID 2147, 2009; Lysine-specific demethylase 4E (Homo sapiens), B2RXH2; Potency, µM (doses to about 57.1 µM), for inactives: top-dose activity change, negative = inhibition, usual class: inhibitors; JMJD2E catalytic domain, FDH-coupled NADH fluorescence (FDH is formaldehyde dehydrogenase); 230,000 tested, 1.6% active; active means well fitted inhibition curve with a large enough effect, not every such curve was filed as active; inconclusive means small, poorly fitted or top-dose-only effect, or another doubt; inactive means no such curve, though single readings can be large or run the other way;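 further: 0% = wells with enzyme and -100% = buffer wells without enzyme; nearly all actives have a fitted effect of over 50% in size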
Target sequence (B2RXH2 1-337 limits assumed): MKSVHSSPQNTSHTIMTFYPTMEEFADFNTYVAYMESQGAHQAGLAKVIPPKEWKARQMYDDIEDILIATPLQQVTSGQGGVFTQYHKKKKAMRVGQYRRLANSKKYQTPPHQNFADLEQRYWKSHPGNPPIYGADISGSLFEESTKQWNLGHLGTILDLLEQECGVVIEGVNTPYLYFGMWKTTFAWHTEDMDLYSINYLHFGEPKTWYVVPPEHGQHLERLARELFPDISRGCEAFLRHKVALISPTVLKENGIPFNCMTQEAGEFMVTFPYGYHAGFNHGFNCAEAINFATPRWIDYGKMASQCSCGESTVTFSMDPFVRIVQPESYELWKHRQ
Numbers without * were called inactive; ? = inconclusive; nt = no result given; ! = not active in a repeat; [ ] = remark or other dose. A selection: hits, their analogues and other compounds. The true share with any hit is near 9.9%. Unless noted, the call rests on the fitted dose curve; in most records, active means well fitted curve in the direction sought with a large enough effect; inconclusive means small, poorly fitted or top-dose-only effect, or another doubt; inactive means no such curve, though single readings can be large; an effect the other way counts as inactive or inconclusive. Unless noted, on the % scale 0 is the no-effect control and ±100 the full control effect; potency means the concentration at half of the fitted maximal effect.

SMILES	Tau fibril ThT	Tau fluor cs	ALDH1A1 inh	Tau FP inhib	HPGD inh	KDM4E inh
COc1cc(C2c3c(oc4ccccc4c3=O)C(=O)N2Cc2ccncc2)ccc1O (stereo unspecified)	-2%	-8%	25µM*	-4%	-12%	-12%
O=C1c2ccccc2C(=O)N1OCc1ccccc1[N+](=O)[O-]	1%	7%	25µM*	2%	nt	-1%
COCCCNC(=O)Cn1cnc2sc(C)c(S(=O)(=O)N3CCC(C)CC3)c2c1=O	-2%	-8%	nt	1%	nt	nt
O=C(NCc1ccc2c(c1)OCO2)O[C@@H]1C(=O)c2cc(Br)ccc2O[C@H]1c1ccc2c(c1)OCO2	1%	-17%	-4%	-12%	-10%	-8%
O=C(N/C(=C\c1cn(-c2ccccc2)nc1-c1ccc(Cl)cc1)C(=O)N1CCOCC1)c1ccccc1	1%	-8%	6%	-7%	-5%	2%
CCOC(=O)Cc1cc(-c2ccc(O)cc2)nc2ccc3ccccc3c12	-13%	?	?	?	-20%	?
S=C(Nc1cccc(Cl)c1)Nc1cccc2cnccc12	3%	4%	3.2µM*	7%	?	-1%
CC1=NNC(=O)/C1=C\c1cn(-c2ccccc2)nc1-c1ccccc1	-1%	-1%	-9%	3%	nt	-18%
O=C(O)Cc1sc(Nc2ccc(Cl)cc2)nc1-c1cccs1	?	?	1µM*	9%	nt	?
NC(=O)c1cc[n+](CC2=C(C(=O)[O-])N3C(=O)[C@@H](NC(=O)Cc4cccs4)[C@@H]3SC2)cc1	nt	nt	12%[20.9 µM]	nt	-8%	13%[25.5 µM]
O=C(CSc1nnnn1C1CCCCC1)Nc1nc2c(s1)CCCC2	-8%	-13%	7.9µM*	7%	-7%	-6%
Nc1cc(-c2ccc(Br)cc2)nn1S(=O)(=O)c1cccc2nsnc12	?	13µM*[quencher]	0%	0%	-29%	4%
O=C(Cc1ccccc1)Nc1nc2ccccc2[nH]1	-10%	-7%	18µM*	3%	-6%	7%
CCOC(=O)c1oc2ccccc2c1CSc1nnnn1-c1ccccc1	-8%	-19%	6.3µM*	-2%	-13%	-2%
COc1ccc(NC(=O)c2ccccc2NS(=O)(=O)c2ccc(C)cc2)c([N+](=O)[O-])c1	?	?	-9%	8%	-5%	-3%
Cn1c(SCC(=O)c2cc3ccccc3o2)nnc1-c1ccccc1	?	-2%	28µM*	-5%	?	-3%
CCc1ccc(-c2nn(CC(=O)NCc3ccccc3)c3c2cnc2ccc(F)cc23)cc1	7%	2%	nt	1%	nt	nt
Fc1ccc2nc(Nc3nc4cc5c(cc4s3)OCO5)sc2c1	?	3.5µM*[quencher]	?	?	?	324%
N#Cc1ccc(-c2cccnc2)nc1SCC(=O)c1ccccc1	4.5µM*	?	nt	-3%	nt	2%
Cc1ccc(NC(=O)c2sc3nc(-c4ccncc4)ccc3c2N)cc1	?	-20%	nt	-18%	nt	nt
COc1cc2[nH]c(C(=O)NN)c(N)c2cc1OC	16µM*	22µM*[quencher]	nt	?	nt	?
CC(C)Cn1c(=S)[nH]c2cc(Cl)ccc21	4%	-11%	8.9µM*	-9%	nt	-9%
NC(=O)N/N=C/c1coc2ccc3ccccc3c2c1=O	-15%	-2%	-10%	0%	nt	-24%
COc1cccc(OC)c1C(=O)Nc1ccc(-c2nc3ncccc3o2)cc1	-6%	-4%	nt	-5%	nt	nt
Cn1cc(-c2nc3cnc(N4CCNCC4)nc3n(C)c2=O)c2ccccc21	nt	nt	-8%	nt	nt	nt
SMILES	Tau fibril ThT	Tau fluor cs	ALDH1A1 inh	Tau FP inhib	HPGD inh	KDM4E inh
CC(=O)C1=C(O)C(=O)N(CCN2CCOCC2)C1c1ccccc1 (stereo unspecified)	-17%	-11%	25µM*	-16%	-15%	?
O=C(N[C@H](CO)[C@H](O)c1ccc([N+](=O)[O-])cc1)C(Cl)Cl	6%	1%	14µM*!	-8%	-11%	-2%
O=S1(=O)[C@H]2C[C@@H]3CC[C@]2(CN1Cc1cccc(F)c1)O3	2%	3%	nt	-6%	nt	-1%
Cc1ccc(/C=C/C(=O)c2ccccc2O)cc1	?	-20%	nt	12%	nt	-24%
Cc1ccc(Cn2c(SCC(C)C)nc3c2c(=O)[nH]c(=O)n3C)cc1	5%	2%	28µM*	4%	20µM*	-3%
O=c1c2c(-c3ccccc3)csc2ncn1/N=C/c1cccc([N+](=O)[O-])c1O	14µM*	-11%	1%	-3%	nt	-7%
CCOC(=O)NC(=O)/C(C#N)=C/c1ccc(N(C)C)cc1	-22%	-16%	13µM*	-7%	nt	-15%
Cc1ccc(Cn2ccn(CC(=O)Nc3ccccc3C(F)(F)F)c(=O)c2=O)cc1	1%	-26%	nt	-10%	nt	nt
CCOC(=O)c1c(NC(=O)Cn2cnc([N+](=O)[O-])n2)sc(C)c1C	-9%	-22%	32µM*	0%	nt	-3%
O=C(O)c1cccc(N/N=C/C2=C(Cl)c3cc(Cl)ccc3SC2)c1	6.3µM*	?	20µM*	?	nt	-2%
O=C(CCCSc1ccccc1)Nc1nc(-c2ccccn2)cs1	?	?	?	-4%	?	-11%
N#Cc1nc(-c2ccc(Cl)cc2)oc1NCC1CCCO1 (stereo unspecified)	-7%	-20%	?	-1%	nt	?
N#C/C(=C\c1cccc(OC(=O)c2cccs2)c1)C(N)=O	-7%	9%	-6%	4%	25µM*	-4%
CS(=O)(=O)N(Cc1ccc(C(=O)NN=C2CCCC2)cc1)c1ccccc1	19%	-2%	1.3µM*	5%	-9%	5%
